From the supplement of paper PMC12636033 come the findings set out here.

± gives the standard deviation of the averaged measurements. The full ranking holds about 33,000 sequences; the median of “E-score (rank enrichment, -0.5 to 0.5)” is about -0.0075, and the highest 2% start at about 0.23. Shown is part of a subset that was picked to be rich in the highest values.

The test system of this test is WT Max(13-93) synthetic (M65Nle). Kind of test: PBM 8-mer E-score (E-score (rank enrichment, -0.5 to 0.5)); higher = stronger preferential binding. On the procedure:
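Protein binding microarray (universal PBM chip covering all 10-mers in fixed probe flanks) with chemically synthesized human Max(13-93) bHLH-LZ analogs (not full-length Max) bearing noncanonical residues (hArg, Tha, Aib, Nle at 65) and aromatic Cys staples. Read-out per 8-mer (and its reverse complement): E-score (rank-based enrichment, -0.5 to 0.5) and Z-score of median probe intensity.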
For the sequence ATCAGGTG, the “PBM 8-mer E-score” value is 0.0403 ± 0.029.
As to GCCACTGA, the “PBM 8-mer E-score” value worked out at -0.158 ± 0.074.
As to ACGTGCTC, the “PBM 8-mer E-score” value amounted to 0.298 ± 0.013.
The result for CGTGCTAC reads 0.2 ± 0.061; that for AAGTGTCG, 0.0847 ± 0.052; that for CACATGCA, 0.305 ± 0.031.
The result for CTAATTAG reads 0.0687 ± 0.053; that for CCGTTTCG, -0.0232 ± 0.051; that for GCGCTACA, -0.115 ± 0.006.
The result for CTTTAAGA reads 0.0629 ± 0.086; that for GATACTGA, -0.0332 ± 0.11; that for CACGCGCA, 0.149 ± 0.079.
ACGCGTGA: the “PBM 8-mer E-score” value came out at 0.219 ± 0.081.
As to ATGTTTTA, the “PBM 8-mer E-score” value was determined as 0.102 ± 0.043.
Turning to GTATAACA, the “PBM 8-mer E-score” value was 0.202 ± 0.035.
Turning to GCATAACC, the “PBM 8-mer E-score” value was -0.0331 ± 0.022.
As for CCGTGGAC, the “PBM 8-mer E-score” value amounted to -0.137 ± 0.023.
Next, CTAATCAG: 0.027 ± 0.0044.
With ACAGGAGA, the “PBM 8-mer E-score” value was 0.0713 ± 0.014.
Next, TATTGGCA: 0.243 ± 0.034.
For the sequence TGTTAACA, the “PBM 8-mer E-score” value was 0.317 ± 0.13.
For the sequence CCAGCAAC, the “PBM 8-mer E-score” value was -0.121 ± 0.011.
Next, CTATTAAA: 0.173 ± 0.011; CTGATGTA: 0.0268 ± 0.064; AATATACA: 0.246 ± 0.052.
With ATGGGCTA, the “PBM 8-mer E-score” value was found to be 0.0445 ± 0.068.
In the case of CAAATCAC, the “PBM 8-mer E-score” value was 0.0214 ± 0.064.
Turning to CCAGGACC, the “PBM 8-mer E-score” value was -0.162 ± 0.086.
In the case of CCAAAACC, the “PBM 8-mer E-score” value is 0.0915 ± 0.13.
The result for ATATATTA reads 0.256 ± 0.08; that for AAATATAC, 0.199 ± 0.028.
Next, CGTATCCC: -0.27 ± 0.076.
Next, CAGCATAC: 0.0204 ± 0.073; CCCCCGCC: 0.0274 ± 0.11.
As for TATCTGCA, the “PBM 8-mer E-score” value was 0.0121 ± 0.066.
With CAAATATA, the “PBM 8-mer E-score” value is 0.137 ± 0.06.
Next, ACACACGA: 0.252 ± 0.021.
Next, ACAAAGAT: 0.0862 ± 0.049; GCATTTTA: 0.16 ± 0.072; AACCAGCA: -0.0798 ± 0.12.
On to CTCGTGCA, for which the “PBM 8-mer E-score” value worked out at 0.134 ± 0.097.
Next, CAAACATG: 0.17 ± 0.13; AAAATCAG: 0.104 ± 0.15; AATGTCAA: 0.0117 ± 0.23.
The result for TAATATTA reads 0.37 ± 0.026; that for AATAACAA, 0.264 ± 0.018; that for CGTTAACA, -0.00101 ± 0.057.
As for GCGTTTTA, the “PBM 8-mer E-score” value amounted to 0.0184 ± 0.062.
ACACGACT: the “PBM 8-mer E-score” value stood at 0.123 ± 0.049.
Regarding CTTACTCA, the “PBM 8-mer E-score” value was found to be 0.0397 ± 0.06.
On to ACGTGTGG, for which the “PBM 8-mer E-score” value was 0.3 ± 0.048.
For GGGGACAC, the “PBM 8-mer E-score” value amounted to -0.27 ± 0.018.
Regarding AAGGAGCG, the “PBM 8-mer E-score” value was -0.0544 ± 0.078.
Next, GATCATAA: 0.156 ± 0.094.
With AAAAGAGT, the “PBM 8-mer E-score” value was determined as 0.0215 ± 0.025.
Next, GTGTCCTA: -0.012 ± 0.016.
In the case of CTATTACA, the “PBM 8-mer E-score” value was 0.14 ± 0.048.
The result for GCCCCGCC reads 0.172 ± 0.053; that for AACCCCCT, -0.12 ± 0.022; that for CGATATAA, 0.281 ± 0.046.
Next, CGTTCAGC: -0.266 ± 0.082; ACGGGGAG: 0.0661 ± 0.065; TAGTCCCA: -0.054 ± 0.018.
CACGCGGC: the “PBM 8-mer E-score” value came out at 0.323 ± 0.0093.
With CAATCCAG, the “PBM 8-mer E-score” value was found to be 0.0833 ± 0.0029.
Next, TATTAGAA: 0.235 ± 0.07; CTTACCGC: -0.13 ± 0.11; TACATGTA: 0.308 ± 0.042.
On to CACGTGCA, for which the “PBM 8-mer E-score” value was found to be 0.4864 ± 0.0015.
Regarding AATGATAA, the “PBM 8-mer E-score” value was 0.146 ± 0.062.
Next, AATACCAT: 0.239 ± 0.0086; AAAACAGC: 0.0957 ± 0.12.
The result for ACTGAGAC reads -0.109 ± 0.043; that for ATGCCACG, 0.259 ± 0.059; that for GAACAACA, 0.0194 ± 0.12.
Next, CTCGCGTC: -0.0607 ± 0.017; GACTGACA: -0.0306 ± 0.026.
Regarding AAACATGG, the “PBM 8-mer E-score” value worked out at 0.2074 ± 0.0013.
Next, GGCATCCA: -0.0611 ± 0.057.
On to GTGTGTTA, for which the “PBM 8-mer E-score” value was 0.242 ± 0.099.
Consider AGAGCACA, for which the “PBM 8-mer E-score” value stood at -0.0234 ± 0.086.
The result for AAATGGTA reads 0.253 ± 0.056; that for ACGCCAAC, -0.125 ± 0.04.
Next, GAGATACA: 0.0679 ± 0.025.
The result for CAAATGTG reads 0.152 ± 0.026; that for CCTTCTTA, 0.0525 ± 0.12.
